Data taken from PubChem BioAssay (Tox21).
Inconclusive results are not listed. Activity calls are given as the source filed them. Unless noted, calls follow the shape of the dose curve; as a rule, active = well fitted curve in the direction sought with a large enough effect in the repeat runs; inconclusive = weak or mixed curves; inactive = no such curve, though single readings can be large; an effect the other way counts as inactive or inconclusive.

Key:
[1] = qHTS assay to identify small molecule agonists of the peroxisome proliferator-activated receptor delta (PPARd) signaling pathway - cell viability counter screen (AID 743211); also: % is scaled to controls: 0 for no effect and ±100 for the full control effect; nearly all actives have a fitted effect of over 55% in size
Outline: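 PPARd-bla HEK293H cells (3000/well) were pre-incubated 5 h at 37 C, then exposed to compound for 17 h at 37 C. After 2 h with LiveBLAzer substrate, CellTiter-Glo was added to the same wells; luminescence read after 30 min at room temperature.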

[2] = qHTS assay to identify small molecule antagonists of the peroxisome proliferator-activated receptor delta (PPARd) signaling pathway - cell viability counter screen (AID 743213); also: % is scaled to controls: 0 for no effect and ±100 for the full control effect; nearly all actives have a fitted effect of over 50% in size
Outline: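 Luminescence from CellTiter-Glo, added after the bla read and incubated 30 min at room temperature, gives viability of HEK293H PPARd-bla cells exposed to compounds for 17 h at 37 C with 300 nM L165041.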

[3] = qHTS assay to identify small molecule agonists of the farnesoid-X-receptor (FXR) signaling pathway - cell viability counter screen (AID 743218); also: nearly all actives have a fitted effect of over 45% in size; also: potency is read from the fitted curve at half-maximal effect
Outline: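 HEK 293T FXR-bla cells; 5 h pre-incubation, 16 h compound exposure at 37 C; LiveBLAzer substrate 2 h RT, then CellTiter-Glo 30 min RT, luminescence.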

[4] = qHTS assay to identify small molecule antagonists of the farnesoid-X-receptor (FXR) signaling pathway - cell viability counter screen (AID 743221; active = well fitted cell-killing curve with a large enough effect in the repeat runs, not every such curve was filed as active; also: nearly all actives have a fitted effect of over 50% in size; also: potency is read from the fitted curve at half-maximal effect)
Outline: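 GeneBLAzer FXR-UAS-bla HEK 293T cells, compound plus chenodeoxycholic acid (50 uM final), 16 h at 37 C. CellTiter-Glo added to the same wells after the beta-lactamase read; luminescence read after 30 min at room temperature as viability.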

[5] = biological target: Vitamin D3 receptor (Homo sapiens) (UniProt P11473); assay: qHTS assay to identify small molecule agonists of the vitamin D receptor (VDR) signaling pathway (AID 743222; calls by dose curve; also: % is scaled to controls: 0 for no effect and ±100 for the full control effect)
Sequence of Vitamin D3 receptor (Homo sapiens) (P11473 whole entry, looked up): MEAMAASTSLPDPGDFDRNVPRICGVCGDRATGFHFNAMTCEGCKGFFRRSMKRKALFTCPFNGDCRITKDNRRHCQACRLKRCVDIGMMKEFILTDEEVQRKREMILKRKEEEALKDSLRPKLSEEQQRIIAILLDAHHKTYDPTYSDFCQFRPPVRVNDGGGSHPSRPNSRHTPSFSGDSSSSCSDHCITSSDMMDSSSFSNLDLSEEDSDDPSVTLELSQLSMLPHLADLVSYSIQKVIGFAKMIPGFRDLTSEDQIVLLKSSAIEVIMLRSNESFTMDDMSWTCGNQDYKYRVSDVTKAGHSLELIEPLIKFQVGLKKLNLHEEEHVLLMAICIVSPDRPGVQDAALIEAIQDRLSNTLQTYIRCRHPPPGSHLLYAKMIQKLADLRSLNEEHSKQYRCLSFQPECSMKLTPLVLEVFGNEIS
Outline: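 VDR-bla cells, 2,000/well; 4 h preincubation 37C; cpd (DMSO) 16 h; LiveBLAzer B/G substrate 2 h RT; fluorescence intensity read.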

[6] = biological target: Vitamin D3 receptor (Homo sapiens) (UniProt P11473); assay: qHTS assay to identify small molecule antagonists of the vitamin D receptor (VDR) signaling pathway (AID 743223; active = well fitted inhibition curve with a large enough effect in the signal ratio in the repeat runs, not every such curve was filed as active; the % refers to the signal ratio; also: % is scaled to controls: 0 for no effect and ±100 for the full control effect)
Outline: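 VDR-bla cells were treated with compound plus 3 nM final 1alpha,25-dihydroxyvitamin D3 for 16 h at 37C. Beta-lactamase reporter read by B/G FRET substrate fluorescence after 2 h at room temperature. qHTS format.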

[7] = qHTS assay to identify small molecule agonists of the vitamin D receptor (VDR) signaling pathway - cell viability counter screen (AID 743224); also: nearly all actives have a fitted effect of over 50% in size; also: potency is read from the fitted curve at half-maximal effect
Outline: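 Luminescence from CellTiter-Glo, read after 30 min at room temperature, reports viability of VDR-bla cells treated with compounds for 16 h at 37C in the wells used for the beta-lactamase FRET read.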

[8] = qHTS assay to identify small molecule agonists of the NFkB signaling pathway (AID 1159509; active = well fitted curve in the direction sought with a large enough effect in the signal ratio in the repeat runs, not every such curve was filed as active; the % refers to the signal ratio; also: series mostly up to about 61 µM; % is scaled to controls: 0 for no effect and ±100 for the full control effect)
Outline: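 After overnight attachment, reporter cells received test compounds, DMSO or positive controls and were incubated 5 hr at 37 C. FRET substrate was then added for 1.5 hr at room temperature before dual-emission fluorescence reading.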

[9] = qHTS assay to identify small molecule agonists of the NFkB signaling pathway - cell viability counter screen (AID 1159515; calls by dose curve; also: nearly all actives have a fitted effect of over 55% in size; also: potency is read from the fitted curve at half-maximal effect)
Outline: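 Luminescence from CellTiter-Glo (30 min, room temperature) gives viability, measured in the same wells as the beta-lactamase reporter read. Cells were NFkB-bla ME-180, 2,000 per well, treated 5 hr with compounds.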

[10] = qHTS assay to identify small molecule antagonists of the retinoid-related orphan receptor gamma (ROR-gamma) signaling pathway - cell viability counter screen (AID 1159520); also: nearly all actives have a fitted effect of over 50% in size; also: potency is read from the fitted curve at half-maximal effect
Outline: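 Tet-on ROR gamma CHO cells were given compounds for 2 hr, then doxycycline hyclate at 1 uM final, and incubated 16 hr at 37 C. Viability was measured as ATP content by CellTiter-Glo luminescence.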

[11] = biological target: Nuclear receptor ROR-gamma (Homo sapiens) (UniProt P51449); assay: qHTS assay to identify small molecule antagonists of the retinoid-related orphan receptor gamma (ROR-gamma) signaling pathway (AID 1159521; also: nearly all actives have a fitted effect of over 50% in size; also: potency is read from the fitted curve at half-maximal effect)
Outline: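 Tet-on ROR-gamma CHO cells with ROR response element-luciferase reporter; compounds added 2 hr before 1 uM doxycycline induction, then 16 hr at 37 C. Antagonism scored as decreased ONE-Glo luminescence.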

[12] = qHTS assay to identify small molecule agonists of the AP-1 signaling pathway - cell viability counter screen (AID 1159525; calls by dose curve; also: nearly all actives have a fitted effect of over 55% in size)
Outline: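 AP-1-bla ME-180 cells in Opti-MEM with 0.5% dialyzed FBS, compound exposure 5 h at 37 C in 15-point titration. Viability read in the same wells as ATP content by CellTiter-Glo luminescence, normalised to tetra-n-octylammonium bromide and DMSO controls.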

[13] = qHTS assay to identify small molecule agonists of the AP-1 signaling pathway (AID 1159526; calls by dose curve; also: % is scaled to controls: 0 for no effect and ±100 for the full control effect)
[14] = biological target: Peroxisome proliferator-activated receptor delta (Homo sapiens) (UniProt Q03181); assay: qHTS assay to identify small molecule agonists of the peroxisome proliferator-activated receptor delta (PPARd) signaling pathway (AID 743212; calls by dose curve; also: % is scaled to controls: 0 for no effect and ±100 for the full control effect)
Sequence of Peroxisome proliferator-activated receptor delta (Homo sapiens) (Q03181 whole entry, looked up): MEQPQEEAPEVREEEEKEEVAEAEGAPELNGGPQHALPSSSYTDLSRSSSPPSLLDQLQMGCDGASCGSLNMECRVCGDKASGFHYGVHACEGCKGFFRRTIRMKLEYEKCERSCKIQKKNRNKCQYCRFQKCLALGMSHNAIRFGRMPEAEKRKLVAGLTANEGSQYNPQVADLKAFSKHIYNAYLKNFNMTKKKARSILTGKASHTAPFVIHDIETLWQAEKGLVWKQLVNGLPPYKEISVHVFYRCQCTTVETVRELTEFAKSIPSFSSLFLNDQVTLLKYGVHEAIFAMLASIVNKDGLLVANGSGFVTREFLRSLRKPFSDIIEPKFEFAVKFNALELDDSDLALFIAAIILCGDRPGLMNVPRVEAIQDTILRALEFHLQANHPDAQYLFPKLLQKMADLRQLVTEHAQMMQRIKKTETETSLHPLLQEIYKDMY
Outline: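 Quantitative high-throughput agonist screen in a HEK293H beta-lactamase reporter line under UAS control. Compounds in DMSO, at 37 C. Fluorescence read after 2 h with FRET substrate at room temperature.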

[15] = biological target: Peroxisome proliferator-activated receptor delta (Homo sapiens) (UniProt Q03181); assay: qHTS assay to identify small molecule antagonists of the peroxisome proliferator-activated receptor delta (PPARd) signaling pathway (AID 743215; active = well fitted inhibition curve with a large enough effect in the signal ratio in the repeat runs, not every such curve was filed as active; the % refers to the signal ratio)
Outline: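 Read-out is beta-lactamase FRET fluorescence, measured 2 h after substrate addition at room temperature. Beforehand, UAS-bla HEK293H cells carrying the PPARd reporter were exposed to compounds with L165041 at 300 nM final for 17 h at 37 C.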

[16] = biological target: Bile acid receptor (Homo sapiens) (UniProt Q96RI1); assay: qHTS assay to identify small molecule antagonists of the farnesoid-X-receptor (FXR) signaling pathway (AID 743217; active = well fitted inhibition curve with a large enough effect in the signal ratio in the repeat runs, not every such curve was filed as active; the % refers to the signal ratio; also: % is scaled to controls: 0 for no effect and ±100 for the full control effect)
Sequence of Bile acid receptor (Homo sapiens) (Q96RI1 whole entry, looked up): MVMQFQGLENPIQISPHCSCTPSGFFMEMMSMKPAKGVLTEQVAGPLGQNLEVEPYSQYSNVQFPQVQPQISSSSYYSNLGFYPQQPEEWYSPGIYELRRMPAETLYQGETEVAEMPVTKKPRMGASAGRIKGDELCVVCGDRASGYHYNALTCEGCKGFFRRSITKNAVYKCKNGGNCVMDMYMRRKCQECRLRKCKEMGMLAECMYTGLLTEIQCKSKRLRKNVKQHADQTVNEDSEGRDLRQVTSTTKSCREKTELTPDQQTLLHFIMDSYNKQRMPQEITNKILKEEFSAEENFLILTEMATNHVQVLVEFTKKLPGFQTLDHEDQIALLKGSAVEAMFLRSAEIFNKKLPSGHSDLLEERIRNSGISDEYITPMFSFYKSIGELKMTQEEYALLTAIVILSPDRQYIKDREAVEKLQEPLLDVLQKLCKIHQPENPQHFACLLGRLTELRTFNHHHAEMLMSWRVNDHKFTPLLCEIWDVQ
Outline: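 HEK 293T FXR-UAS-bla, 5000 cells/well; compound + CDCA 50 uM final; 16 h, 37 °C; B/G FRET substrate 2 h RT; fluorescence.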

[17] = biological target: Bile acid receptor (Homo sapiens) (UniProt Q96RI1); assay: qHTS assay to identify small molecule agonists of the farnesoid-X-receptor (FXR) signaling pathway (AID 743220; active = well fitted activation curve with a large enough effect in the signal ratio in the repeat runs, not every such curve was filed as active; the % refers to the signal ratio; also: % is scaled to controls: 0 for no effect and ±100 for the full control effect)
Outline: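 Beta-lactamase reporter under UAS control in GeneBLAzer FXR HEK 293T cells (5000/well) measured with LiveBLAzer FRET substrate after 2 h at room temperature. Compound exposure lasted 16 h at 37C.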

[18] = qHTS assay to identify small molecule antagonists of the vitamin D receptor (VDR) signaling pathway - cell viability counter screen (AID 743225)
Outline: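 VDR-UAS-bla HEK 293T cells were plated and incubated 4 h at 37C, then dosed with compound plus 3 nM (final) 1-alpha,25-dihydroxyvitamin D3 for 16 h. After the 2 h beta-lactamase read, viability in the same wells was read as CellTiter-Glo luminescence after 30 min at room temperature.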

[19] = qHTS assay to identify small molecule agonists of the endoplasmic reticulum stress response signaling pathway - cell viability counter screen (AID 1159517; calls by dose curve; also: nearly all actives have a fitted effect of over 50% in size; also: potency is read from the fitted curve at half-maximal effect)
Outline: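 Counter-screen wells were identical to the reporter wells. Cells were plated at 1,500 per well and dosed for 5 hr, then read for luminescence 30 min after CellTiter-Glo addition.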

CCOC(=O)C(Cl)C(C)=O (stereo unspecified)
inactive: Potency [1] | Potency [2] | Potency [3] | Potency [4] | outcome [5] | outcome [6] | Potency [7] | outcome [8] | Potency [9] | Potency [10] | Potency [11] | Potency [12] | outcome [13]

ClP(Cl)(Cl)(Cl)Cl
inactive: Potency [1] | outcome [14] | Potency [2] | Potency [15] | Potency [16] | Potency [3] | outcome [17] | Potency [4] | outcome [5] | Potency [7] | Potency [18] | outcome [8] | Potency [9] | Potency [19] | Potency [12] | outcome [13]

II
active: Potency [10] 30.6 µM
inactive: Potency [1] | outcome [14] | Potency [2] | Potency [15] | Potency [3] | outcome [5] | Potency [7] | Potency [18] | outcome [8] | Potency [9] | Potency [19]

Nc1ccc(N=Nc2ccc(-c3ccc(N=Nc4c(S(=O)(=O)O)cc5cc(S(=O)(=O)O)c(N=Nc6ccccc6)c(O)c5c4N)cc3)cc2)c(N)c1
active: Potency [10] 15.7 µM
inactive: outcome [14] | outcome [6] | outcome [8] | Potency [9] | Potency [19] | Potency [12]

N#Cc1ccc(Cl)cc1
inactive: Potency [1] | outcome [14] | Potency [2] | Potency [3] | Potency [4] | outcome [5] | outcome [6] | Potency [7] | Potency [18] | outcome [8] | Potency [9] | Potency [19] | Potency [11] | Potency [12] | outcome [13]

CC(C)(OO)c1ccccc1
active: Potency [7] 54.9 µM | Potency [19] 43.6 µM
inactive: outcome [14] | Potency [2] | Potency [15] | Potency [16] | Potency [3] | outcome [17] | Potency [4] | outcome [8] | Potency [9] | Potency [12] | outcome [13]

CC(C)O.CC(C)O.OCCN(CCO)CCO.OCCN(CCO)CCO.[Ti]
inactive: Potency [1] | Potency [2] | Potency [3] | Potency [4] | Potency [7] | outcome [8] | Potency [9] | Potency [19] | Potency [10] | Potency [12]

Cc1ccc(N)cc1C
inactive: Potency [1] | outcome [14] | Potency [15] | Potency [3] | outcome [17] | Potency [4] | outcome [6] | Potency [7] | Potency [18] | outcome [8] | Potency [9] | Potency [10] | Potency [11] | Potency [12] | outcome [13]

O=S1(=O)OC(c2cc(Br)c(O)c(Br)c2)(c2cc(Br)c(O)c(Br)c2)c2ccccc21
active: Potency [9] 40 µM | Potency [10] 7.91 µM | Potency [11] 5.6 µM
inactive: outcome [14] | Potency [15] | Potency [16] | outcome [17] | Potency [18] | outcome [8] | Potency [12] | outcome [13]

O=C(NC(=O)c1c(F)cccc1F)Nc1ccc(OC(F)(F)C(F)OC(F)(F)F)c(Cl)c1 (stereo unspecified)
inactive: Potency [1] | Potency [2] | Potency [15] | Potency [3] | Potency [4] | outcome [5] | outcome [6] | Potency [7] | Potency [18] | outcome [8] | Potency [9] | Potency [10] | Potency [11] | Potency [12] | outcome [13]

NCC(CC(=O)O)c1ccc(Cl)cc1 (stereo unspecified)
inactive: activity change, negative = cytotoxicity [1] -0.324% [at 0.55 µM] | activation [14] 1.99% [at 0.55 µM] | viability change, negative = cytotoxic [2] -11.6% [at 0.575 µM] | ratio activity, negative = inhibition [15] -0.236% [at 0.575 µM] | viability change, negative = cytotoxic [3] 0.276% [at 0.55 µM] | activity change, negative = cytotoxicity [4] 3.53% [at 0.55 µM] | activity change, negative = cytotoxicity [7] 15.2% [at 0.55 µM] | viability change, negative = cytotoxic [18] 6.5% [at 0.628 µM] | activation [8] 0.398% [at 0.628 µM] | activity, negative = cytotoxic [9] 1.83% [at 0.628 µM] | activity, negative = cytotoxicity [10] -1.2% [at 0.349 µM] | activity change, negative = inhibition [11] 4.26% [at 0.35 µM] | viability change, negative = cytotoxic [12] -1.57% [at 0.29 µM] | activation [13] -1.64% [at 0.29 µM]

NS(=O)(=O)C(F)(F)C(F)(F)C(F)(F)C(F)(F)C(F)(F)C(F)(F)C(F)(F)C(F)(F)F
active: Potency [3] 54.9 µM | Potency [4] 27.5 µM | Potency [7] 49 µM | Potency [11] 54.5 µM
inactive: Potency [2] | outcome [8] | Potency [9] | Potency [10] | Potency [12] | outcome [13]
